Measured values taken from PubChem BioAssay AID587 (National Center for Advancing Translational Sciences (NCATS), 2007).
Screen size: about 59,000 compounds; about 35 (0.06%) were called active. Inconclusive results (about 19%) are left out. No stated cut-off is given here; in the data, active means max dye-equivalent concentration above about 10 nM; inconclusive means between about 1.1 nM and that limit; inactive means weaker than that. The list comes from a sample in which actives are over-represented; it also holds similar structures and randomly drawn compounds.

experiment: qHTS Assay for Spectroscopic Profiling in Texas Red Spectral Region; conditions: Compound fluorescence, Texas Red channel, 547/618 nm
Text: NIH Molecular Libraries Screening Centers Network [MLSCN] NIH Chemical Genomics Center [NCGC] […] Occasionally, the artifactual effect may originate from the compound#s own spectral or other biophysical properties which generally tend to track its assay concentration. Pre-screening/profiling the library with respect to the compounds# spectral properties should help one exclude false positives early on. While the most informative fluorescent profiling data set is obtained by performing a full excitation and emission scan of each well by using a monochromator-based plate reader, such an approach is practical only on a very limited scale as scanning each well requires long time. An alternative approach, applied here, is to perform plate reader scans using selected excitation and emission wavelength pairs to generate a multidimensional relational database that correlates compound concentration and the respective relative fluorescence intensity at a given wavelength set. A standard curve of Texas Red (TR) present on each plate as six-point concentration series, was used to compute a normalized fluorescence response, termed dye-equivalent concentration, for each compound at each concentration.
NCGC Assay Protocol Summary: Buffer: 100 mM Tris buffer, pH 8.0 Dye standard plate: The wells in columns 1 through 4 of a Kalypsys polypropylene 1536-well compound plate were filled with standard solutions of fluorophore corresponding to the spectral region of interest. Solutions of TR were placed in the following wells: U1, V1: 3 mM, U2, V2: 300 uM, U3, V3: 30 uM, U4, V4: zero (DMSO), W1, X1: 3 uM, W2, X2: 900 nM, W3, X3: 300 nM, W4, X4: zero (DMSO). Assay Steps: Six uL of buffer were dispensed to 1536-well Greiner black plates. Compounds and dye standards (23 nL) were transferred via Kalypsys PinTool. The plates were incubated for 15 min at room temperature, and then read on ViewLux (Perkin-Elmer) High-throughput CCD imager using 547 nm and 618 nm excitation and emission filter set. Keywords: NIH Roadmap, MLSCN, MLI, MLSMR, qHTS, NCGC, Texas Red, Fluorescent Profiling.

Max dye-equivalent concentration, inactive:
CC[C@H](c1ccccc1)c1cc(C(C)(C)C)cc(C(C)(C)C)c1O
COc1ccc(OCc2cccc(C(=O)N3CCCC3)c2)cc1
CS(=O)(=O)Nc1cccc(-c2cncnc2Nc2ccccc2)c1
COc1ccc(C)cc1NC(=O)CSc1nc(SC)ns1
COc1ccc2nccc(C(=O)O)c2c1
COCCn1c(=O)c(-c2cccs2)nc2cnc(N3CCN(C)CC3)nc21
Cc1nc2cnc(Nc3ccccc3)nc2n(Cc2ccc(F)cc2)c1=O
O=c1c(-c2ccc(F)cc2)nc2cnc(N3CCOCC3)nc2n1-c1ccccc1
CN1CCN2c3ccccc3Cc3ccccc3[C@@H]2C1
Cc1ccc(F)cc1NC(=O)c1ccc2c(c1)OCO2
O=C(NCc1ccccn1)c1cc2ccccc2oc1=O
c1ccc(-c2oc3ncnc(N4CCOCC4)c3c2-c2ccccc2)cc1
CCOC(=O)c1cnc2sccn2c1=O
O=C1CC2(CCCCC2)Oc2ccc(OCC(=O)N3CCOCC3)cc21
COc1c(F)c(F)c(-c2csc(N)n2)c(F)c1F
Cc1cc(C(F)(F)F)n2ncc(-c3ccccc3)c2n1
COC(=O)[C@@H]1[C@H]2C[C@H]3c4[nH]c5cc(OC)ccc5c4CCN3C[C@@H]2C[C@@H](OC(=O)c2cc(OC)c(OC)c(OC)c2)[C@@H]1OC
O=C(Nc1ccc2c(c1)OCCO2)C1CCCN(c2ncccn2)C1 (configuration not stated)
CC(=O)O[C@]1(C(C)=O)CC[C@@H]2[C@@H]3C=C(C)C4=CC(=O)CC[C@@]4(C)[C@H]3CC[C@]21C
COc1cccc(Cn2c(=O)c(CCc3ccccc3)nc3cnc(N(C)C)nc32)c1
CC(C(=O)N1CCOCC1)N1c2cccc3cccc(c23)S1(=O)=O (configuration not stated)
COC(=O)N1CCC2(CCCN(c3ccncc3)C2)CC1
CN(c1ccc(C(=O)NCCC2=CCCCC2)cc1)S(C)(=O)=O
CCN(CC)C(=O)N1CCN(C(=O)c2ccc(C)cn2)CC1
COc1ccccc1CNC(=O)CCCNS(=O)(=O)c1cccc2nsnc12
CSc1ncccc1C(=O)OCC(=O)N1CCOCC1
CCc1ccc2oc(=O)cc(CN3CCCCC3C)c2c1 (configuration not stated)
Cn1c(=S)c2[nH]c(SCCCc3ccccc3)nc2n(C)c1=O
COc1ccc2nc(NC3=NCN(CC4CCCO4)CN3)nc(C)c2c1 (configuration not stated)
COc1ccc(OC)c(CN2C(=O)CCC2(C)C(=O)NC2CCCCCC2)c1 (configuration not stated)
CN/C(=C\[N+](=O)[O-])NCCSCc1csc(CN(C)C)n1
COc1ccccc1NC(=O)CSc1nc2sc(C)c(C)c2c(=O)n1Cc1ccco1
CN(Cc1ccco1)c1ncncc1-c1ccoc1
Cc1nc2cnc(N3CCN(C)CC3)nc2n(C[C@H]2CCCO2)c1=O
CC(C)C(C(=O)NC1CCCCC1)N(CC1CCCO1)C(=O)CNS(=O)(=O)c1ccc(F)cc1 (configuration not stated)
Cn1cc(-c2nc3cnc(N4CCNCC4)nc3n(CCc3ccccc3)c2=O)c2ccccc21
Cc1nc(NCc2ccccc2)c(C(N)=O)c2c1COC(C)(C)C2
COCCNc1cc(-c2c(C)noc2C)ncn1
Cn1cccc1C(=O)NC(=O)COC(=O)Cc1coc2ccc3ccccc3c12
CCC[C@H]1C(=O)N2C(N(C)C)=Nc3ccc(C)cc3N2C1=O
CCc1ccccc1N(CC(=O)N1CCN(c2ccccc2F)CC1)S(C)(=O)=O
O=c1c(-c2ccc(F)c(F)c2)nc2cncnc2n1-c1ccccc1
Cc1nc2nc(COc3ccccc3)[nH]n2c(=O)c1C
CCCCn1c(SCC(=O)N2CCC(C(=O)OCC)CC2)nc2cc(S(N)(=O)=O)ccc21
CCOCC(=O)Nc1cc(OC)c(Cl)cc1OC
O=C(CN1CCN(c2ccccn2)CC1)NCc1cccs1
Cc1c(C(=O)CN2CCOCC2)[nH]c2ccccc12
O=C(O)C1CCCCC1C(=O)Nc1ccc(Cl)cc1 (configuration not stated)
CCOC(=O)C1CCN(C(=O)Cn2cc(C#N)c3ccccc32)CC1
CCOC(=O)N1CCC(Nc2c(NCCCN3CCN(c4ccc(OC)cc4)CC3)c(=O)c2=O)CC1
COc1ccc(-c2c3c(=O)n(C)c(=O)n(C)c3cn2NC(C)=O)cc1
Cc1cnc(NC(=O)CSc2nnc(-c3ccc(Cl)cc3Cl)n2N)s1
CC(C)C1N=C2c3ccccc3N=C(SCC(=O)c3ccc(O)c(O)c3)N2C1=O (configuration not stated)
COc1ccc(OC)c(C(=O)CSc2nnc(-c3cccs3)o2)c1
Cc1cc(C)n(-c2ccc(Cl)c(C(=O)O)n2)n1
CCN(CC(=O)NC(C)C)C(=O)CCNC(=O)c1ccc(Cl)cc1
O=C1NC(=O)[C@@](Cc2ccccc2)(c2cccnc2)N1
COc1ccc(-c2nc3cnc(N(C)C)nc3n(Cc3cccs3)c2=O)cc1
CCc1c(C)sc(NC(=O)c2ccc(Br)o2)c1C(=O)OC
CCc1cccc(C)c1NC(=O)CSc1nnc(-c2ccco2)n1N
CC(C)C(=O)Nc1cccc(C(=O)Nc2ccc3c(c2)OCO3)c1
CS(=O)(=O)N(CC(=O)NCc1ccco1)c1ccc2c(c1)OCO2
CCC(C)(C(=O)NC1CCCC1)N(C(=O)CNC(C)=O)c1ccc(C)cc1 (configuration not stated)
CN(C)/C=C1/Nc2ccccc2C1=O
CC[C@]1(C)CC(=O)NC1=O
COc1ncc2nc(-c3ccc(Cl)cc3)c(=O)n(-c3ccccc3)c2n1
CN(C)c1ncc2nc(-c3ccc(F)cc3)c(=O)n(Cc3ccc(F)cc3)c2n1
